Bioassay records deposited in PubChem by several laboratories.
Sampled rows, rich in hits. Any-hit rate of the full collection: about 3%.
GDH-TPI inh: GDH-TPI coupled enzyme inhibition counter-screen | 360,000 tested, 1.2% active | inhibition, % at 4.8 µM | GDH-TPI coupled enzyme counterscreen, NADH absorbance | AID 588335; in the data active means inhibition above about 30%
FBA Mtb inh: Mtb fructose-bisphosphate aldolase inhibition | P9WQA3 | purified M. tuberculosis FBA, fluorescence read-out | inhibition, % at 1 µM | 360,000 tested, 2.3% active; in the data active means inhibition above about 27%
Target sequence (P9WQA3 whole entry, looked up): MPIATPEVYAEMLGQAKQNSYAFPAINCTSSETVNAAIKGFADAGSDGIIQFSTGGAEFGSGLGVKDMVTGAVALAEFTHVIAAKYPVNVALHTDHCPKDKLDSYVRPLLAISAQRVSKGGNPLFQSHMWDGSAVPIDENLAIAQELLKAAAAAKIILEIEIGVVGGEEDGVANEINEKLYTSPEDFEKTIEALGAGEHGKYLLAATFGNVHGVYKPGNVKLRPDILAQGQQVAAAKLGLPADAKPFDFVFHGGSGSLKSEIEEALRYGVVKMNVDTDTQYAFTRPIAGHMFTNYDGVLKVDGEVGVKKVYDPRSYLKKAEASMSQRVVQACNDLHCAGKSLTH
BH1578 lux ind: inducers of Vibrio cholerae quorum light production without autoinducers; V. cholerae BH1578 lux reporter, luminescence, 6 h; activation, % at 18.7 µM; 350,000 tested, 0.16% active; in the data active means activation mostly above about 9.7%, no sharp cut-off; inconclusive means no clear call, values can overlap the other calls; inactive means mostly below about 3.7%
BioA inh-1: inhibitors of Mycobacterium tuberculosis BioA enzyme; purified M. tuberculosis BioA enzyme, plate reader; inhibition, % at 9.99 µM; 360,000 tested, 0.096% active; AID 602481; in the data active means inhibition above about 40%; inconclusive means no clear call, values can overlap the other calls
BioA inh-2: blocks M. tuberculosis BioA aminotransferase | shares compounds with BioA inh-1 | purified BioA enzyme, plate reader, dose response | max activity, % | 310 tested, under 10 active;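 further: top concentration of the dilution series was 10 µM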
HepG2 cytotox: kills HepG2 cells; shares compounds with BioA inh-1; HepG2 cytotoxicity, plate reader; max activity, %; 310 tested, under 10 active; AID 651898
NIH3T3 tox 5: cytotoxicity in NIH3T3 cells; AID 651900; shares compounds with BioA inh-1; 310 tested, under 10 active; activity change, negative = cytotoxicity, % at 26 µM; plate reader
A number is an active result; n = inactive; u = inconclusive; x = no result given. Unless noted, how the calls were made is not given here.

SMILES	GDH-TPI inh	FBA Mtb inh	BH1578 lux ind	BioA inh-1	BioA inh-2	HepG2 cytotox	NIH3T3 tox 5
CCNC(=O)[C@H]1[C@H](CO)[C@H]2Cn3c(ccc(-c4ccccc4)c3=O)[C@H]2N1C(=O)Cc1cccnc1	x	x	x	40.1	n	n	n
COc1ccc(C2c3c(-c4cc(Cl)c(C)cc4O)n[nH]c3C(=O)N2Cc2cccnc2)cc1OC (stereo unspecified)	n	n	n	55.9	n	n	n
O=C(c1cc2c(=O)n3ccccc3nc2s1)N1CCN(c2cccc(Cl)c2)CC1	n	n	n	n	x	x	x
COc1ccc(S(=O)(=O)N(C)C[C@@H]2Oc3c(NC(=O)C4CCCCC4)cccc3C(=O)N([C@@H](C)CO)C[C@@H]2C)cc1	x	x	x	n	x	x	x
CCC(=O)N1CC[C@@H]2[C@H]1c1cc(-c3cccc(F)c3)ccc1N(C)[C@@H]2CO	x	x	x	89.5	n	n	n
CCOC(=O)N1CCC(Nc2c(-c3ccccc3)c(=O)c2=O)CC1	n	n	n	n	x	x	x
O=c1[nH]c(N2CCN(Cc3ccc4c(c3)OCO4)CC2)nc2c1CCC2	n	n	n	76	n	n	n
CN1c2ccc(-c3cccc(F)c3)cc2[C@H]2[C@H](CCN2C(=O)C2CCOCC2)[C@H]1CO	x	x	x	75.7	n	n	n
C[C@@H]1CN([C@H](C)CO)C(=O)c2cc(NC(=O)CCN3CCOCC3)ccc2O[C@@H]1CN(C)S(C)(=O)=O	x	x	x	n	x	x	x
Cc1ccc(C)c(NS(=O)(=O)c2ccc(NC(=O)CSc3ccc(Cl)cc3)cc2)c1	n	n	n	x	x	x	x
COc1ccc(OC)c(/C=N/NC(=O)c2nnn(-c3nonc3N)c2-c2cccs2)c1	n	n	n	n	x	x	x
C/C=C/c1cnc2c(c1)C(=O)N([C@@H](C)CO)C[C@@H](C)[C@H](CN(C)Cc1ccncc1)O2	x	x	x	n	x	x	x
O=C(C1CC1)N1CC[C@@H]2[C@H]1c1cc(Br)ccc1N[C@@H]2CO	x	x	x	88.0	n	n	n
O=C(C1CCCN(S(=O)(=O)c2cccnc2)C1)N1CCn2c1nc1ccccc12 (stereo unspecified)	n	n	n	46	n	n	n
O=C(c1ccccc1F)N1CC[C@@H]2[C@H](CO)Nc3ccc(Br)cc3[C@@H]21	x	x	x	83	n	n	n
O=C(O)c1cc(-c2ccc(/C=N/Nc3ccc([N+](=O)[O-])cn3)o2)ccc1Cl	n	n	n	x	x	x	x
COc1ccc(NC(=O)c2ccc(S(=O)(=O)N(C)C)cc2)cc1OC	n	n	n	43.3	n	n	n
CN1c2ccc(-c3cccc(C#N)c3)cc2[C@H]2[C@H](CCN2C(=O)CC2CC2)[C@H]1CO	x	x	x	64.7	n	n	n
C[C@@H]1CN([C@H](C)CO)C(=O)c2cc(C#Cc3cccnc3)cnc2O[C@H]1CN(C)S(C)(=O)=O	x	x	x	84.2	n	n	n
COc1ccccc1C#Cc1ccc2c(c1)O[C@H](CN(C)C)[C@@H](C)CN([C@H](C)CO)S2(=O)=O	x	x	x	n	x	x	x
COCCCn1c(C(=O)Nc2ccc3c(c2)OCO3)cc2c(=O)n3cccc(C)c3nc21	n	n	n	n	x	x	x
COc1cc(C(=O)O)ccc1O	n	n	n	n	x	x	x
O=C(CSc1nc2c(c(=O)n1-c1ccc(Cl)cc1)SCC2)N1CCOCC1	n	n	n	56	n	n	n
O=C(CCN1C(=O)S/C(=C\C=C\c2ccccc2)C1=O)Nc1ccc(O)cc1	n	n	n	n	x	x	x
CC(=O)c1ccc(N2CCN(c3ncccn3)CC2)c([N+](=O)[O-])c1	n	n	n	67	n	n	n
SMILES	GDH-TPI inh	FBA Mtb inh	BH1578 lux ind	BioA inh-1	BioA inh-2	HepG2 cytotox	NIH3T3 tox 5
COC(=O)c1ccc2nc(C)cc(Nc3ccc(N(C)C)cc3)c2c1	n	n	n	n	x	x	x
Fc1ccc2[nH]c3c(NCCN4CCOCC4)ncnc3c2c1	n	n	n	54	n	u	u
COc1cccc(NC(=O)CCC2CCN(C(=O)c3ccc(C(C)=O)s3)CC2)c1	n	n	n	72	n	n	n
COc1ccccc1S(=O)(=O)N1CC[C@@H]2[C@H](CO)Nc3ccc(-c4cccc(C#N)c4)cc3[C@@H]21	x	x	x	48.2	n	n	n
Cn1c2ccccc2c(=O)c2c(=O)n(C3CCCCC3)c(-c3ccco3)nc21	n	n	n	x	x	x	x
O=C(Nc1ccc2nccnc2c1)c1cnccn1	n	n	n	47.9	n	n	n
O=C(O)/C(=C/c1ccco1)NC(=O)c1ccccc1	n	n	n	n	x	x	x
C=CCOC(=O)[C@@H]1[C@H]2C(=O)O[C@H](c3ccccc3)[C@H](c3ccccc3)N2[C@H](c2ccc(OCCOC(=O)[C@@H]3C[C@@H]4C(=O)N[C@@H](Cc5ccccc5)C(=O)N4[C@@H]3c3ccc(O)cc3)cc2)[C@@]12C(=O)Nc1ccccc12	x	x	x	n	x	x	x
COc1ccc(S(=O)(=O)N(C)C[C@@H]2Oc3c(NC(=O)C4CCCCC4)cccc3C(=O)N([C@@H](C)CO)C[C@H]2C)cc1	x	x	x	n	x	x	x
O=C(Cc1ccccc1)N1CC[C@@H]2[C@H]1c1cc(Br)ccc1N[C@@H]2CO	x	x	x	86.2	n	n	n
O=C(Nc1ccc2snnc2c1)N1CCN(c2ccccc2)CC1	n	n	n	74.6	n	n	n
